Data taken from PubChem BioAssay (EPA / NIEHS).
“And” between values parts separate entries of the source, which are not always exact repeats. Equal entries are not always repeated. More than one record can exist for a structure, and the calls need not agree. The source made the active and inactive calls. The calls were made as follows: active = hit-call score of the fitted dose curve at least 0.9, where 1 is the maximum; inactive = score below 0.9.

Columns and labels:
[1] = ATG_E_Box_CIS: Attagene CIS-FACTORIAL HepG2 Assay for human Enhancer Box (E-box) (AID 2282936); conditions: HepG2 E-box cis-reporter transcription, actives raise or lower the signal
Summary of the method: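 Multiplexed CIS reporter system in transiently transfected HepG2 cells measures native transcription factor activity. Reporter RNA after 24 h exposure is profiled by RT-PCR-capillary electrophoresis.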

[2] = ATG_M_61_CIS: Attagene CIS-FACTORIAL HepG2 Assay for M61 Transcription Factor (Internal Marker) (AID 2282937); conditions: HepG2 Attagene CIS-FACTORIAL M61 internal marker reporter; actives raise or lower the signal
Summary of the method: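 Using transiently transfected HepG2 liver cells, reporter transcript levels were assessed 24 h post-dosing by RT-PCR and capillary electrophoresis. Changes in either direction were fitted relative to DMSO controls.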

[3] = ATG_EGR_CIS: Attagene CIS-FACTORIAL HepG2 Assay for human Early Growth Response 1 (EGR1) (AID 2282938); conditions: HepG2 Attagene CIS-FACTORIAL EGR reporter mRNA; actives raise or lower the signal
Summary of the method: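 Fluorescent capillary-electrophoresis signal of reporter cDNA fragments serves as read-out. HepG2 cells bear transiently transfected cis-promoter reporter units and are exposed 24 h; gain- or loss-of-signal is fitted against DMSO.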

[4] = ATG_M_19_CIS: Attagene CIS-FACTORIAL HepG2 Assay for M19 Transcription Factor (Internal Marker) (AID 2282939); conditions: HepG2 Attagene CIS-FACTORIAL M19 internal marker reporter; actives raise or lower the signal
Summary of the method: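 Transfect HepG2 with MRTU reporter library → dose chemical, 24 h → isolate total RNA, reverse-transcribe with oligo(dT) → PCR, 6-FAM label, HpaI cut (2 h, 37 C) → capillary electrophoresis. Bidirectional fit vs DMSO.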

[5] = ATG_Ets_CIS: Attagene CIS-FACTORIAL HepG2 Assay for human Erythroblast Transformation Specific (ETS) (AID 2282941); conditions: HepG2 ETS cis-reporter transcription, actives raise or lower the signal
Summary of the method: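 Human HepG2 hepatoma cells were transiently transfected with promoter-driven reporter constructs and treated for 24 hours. Reporter transcripts were quantified by RT-PCR with fluorescent primer extension; bidirectional curve fitting used DMSO as reference.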

[6] = molecular target: Hepatocyte nuclear factor 3-beta (Homo sapiens) (UniProt Q9Y261); assay: ATG_FoxA2_CIS: Attagene CIS-FACTORIAL HepG2 Assay for human Forkhead box A2 (FOXA2) (AID 2282942); conditions: HepG2 cis-reporter transcription factor activity, 24 h; actives raise or lower the signal
Summary of the method: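 Fluorescence signal of reporter cDNA fragments, separated by capillary electrophoresis, reflects endogenous transcription factor activity in transfected HepG2 after 24 h. Both increases and decreases fitted against DMSO.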

[7] = ATG_FoxO_CIS: Attagene CIS-FACTORIAL HepG2 Assay for human Forkhead box O (FoxO) (AID 2282943); conditions: HepG2 Attagene cis-reporter, FoxO element, mRNA; actives raise or lower the signal
Summary of the method: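 HepG2 cells transiently transfected with cis-promoter-driven multiple reporter transcription units; 24 h after chemical dosing, reporter mRNA quantified by RT-PCR, fluorescent primer extension, HpaI digestion and capillary electrophoresis. Bidirectional fitting versus DMSO baseline.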

[8] = ATG_GATA_CIS: Attagene CIS-FACTORIAL HepG2 Assay for human GATA Binding Protein (AID 2282944); conditions: HepG2 GATA cis-element reporter, Attagene multiplex mRNA; actives raise or lower the signal
Summary of the method: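 Transient MRTU transfection, HepG2, 24 h compound exposure. Total RNA → oligo(dT) RT → PCR → 6-FAM primer extension → HpaI cut → CE. Bidirectional fit vs DMSO.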

[9] = ATG_GLI_CIS: Attagene CIS-FACTORIAL HepG2 Assay for human Zinc Finger Protein GLI1 (AID 2282945); conditions: HepG2, Attagene cis-factorial reporter mRNA, GLI element; actives raise or lower the signal
Summary of the method: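 HepG2 cells transiently transfected with cis-promoter multiplexed reporter units report endogenous transcription factor activity. After 24 h chemical exposure, reporter mRNA was quantified by RT-PCR, 6-FAM labelling, HpaI digestion and capillary electrophoresis, with bidirectional fitting against DMSO.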

[10] = molecular target: Bile acid receptor (Homo sapiens) (UniProt Q96RI1); assay: ATG_IR1_CIS: Attagene CIS-FACTORIAL HepG2 Assay for human Nuclear Receptor Subfamily 1 Group H Member 4 (NR1H4), IR1 submotif (AID 2282946); conditions: IR1 reporter transcription, actives raise or lower the signal
Summary of the method: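 Transient MRTU transfection, HepG2; 24 h dosing; RNA → RT-PCR → 6-FAM primer extension → HpaI digest → capillary electrophoresis fluorescence. Gain/loss of signal fitted relative to DMSO.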

[11] = ATG_GRE_CIS: Attagene CIS-FACTORIAL HepG2 Assay for human Glucocorticoid Response Elements (GRE) (AID 2282947); conditions: HepG2 GRE cis-reporter, Attagene multiplex mRNA; actives raise or lower the signal
Summary of the method: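 Following 24 h chemical exposure of transiently transfected HepG2 cells, total RNA was reverse-transcribed and reporter cDNA amplified, fluorescently labelled and sized by capillary electrophoresis. Signal gain or loss was fitted relative to DMSO vehicle.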

[12] = ATG_M_32_CIS: Attagene CIS-FACTORIAL HepG2 Assay for M32 Transcription Factor (Internal Marker) (AID 2282949); conditions: HepG2 Attagene cis-factorial M32 reporter, mRNA; actives raise or lower the signal;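 also: background control marker of the multiplexed CIS panel rather than a real target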
Summary of the method: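 Fluorescent capillary electrophoresis peaks of HpaI-digested, FAM-labelled RT-PCR reporter products give the signal. Source: transiently transfected human liver HepG2 cells, 24 h after chemical dosing; bidirectional fitting against DMSO.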

[13] = ATG_M_06_CIS: Attagene CIS-FACTORIAL HepG2 Assay for M06 Transcription Factor (Internal Marker) (AID 2282950); conditions: HepG2 Attagene CIS-FACTORIAL M06 internal marker reporter; actives raise or lower the signal
Summary of the method: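 Read-out is fluorescence of labelled reporter cDNA fragments resolved by capillary electrophoresis after RT-PCR. Cells: HepG2 carrying transfected cis-promoter reporter units, treated 24 h. Gain or loss of signal fitted relative to DMSO.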

[14] = molecular target: Hypoxia-inducible factor 1-alpha (Homo sapiens) (UniProt Q16665); assay: ATG_HIF1a_CIS: Attagene CIS-FACTORIAL HepG2 Assay for human Hypoxia Inducible Factor 1 (HIF1A) (AID 2282951); conditions: HepG2 Attagene cis-factorial HIF1a reporter transcription; actives raise or lower the signal
Summary of the method: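 Endogenous-TF cis reporter readout, human HepG2 cells, 24 h incubation; mRNA detected via RT-PCR and capillary electrophoresis fluorescence; DMSO-normalised bidirectional fitting.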

[15] = molecular target: Hepatocyte nuclear factor 6 (Homo sapiens) (UniProt Q9UBC0); assay: ATG_HNF6_CIS: Attagene CIS-FACTORIAL HepG2 Assay for human Hepatocyte Nuclear Factor 6 (HNF6) (AID 2282952); conditions: HepG2 Attagene cis-factorial HNF6 reporter transcription; actives raise or lower the signal
Summary of the method: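 Multiplexed mRNA reporter assay in transfected HepG2; 24 h dosing; RT-PCR plus capillary electrophoresis fluorescence; DMSO-referenced bidirectional curve fitting.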

[16] = molecular target: Heat shock factor protein 1 (Homo sapiens) (UniProt Q00613); assay: ATG_HSE_CIS: Attagene CIS-FACTORIAL HepG2 Assay for human Heat Shock Transcription Factor 1 (HSE) (AID 2282953); conditions: HepG2 HSE cis-reporter, Attagene RNA transcription; actives raise or lower the signal
Summary of the method: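 HepG2, transient MRTU transfection, cis-promoter reporters (endogenous TF activity). 24 h compound. RNA → oligo(dT) RT → PCR → 6-FAM primer extension → HpaI cut → CE. Bidirectional fit vs DMSO.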

[17] = ATG_MRE_CIS: Attagene CIS-FACTORIAL HepG2 Assay for human Metal Responsive Element (MRE) (AID 2282954); conditions: HepG2 MRE cis-reporter transcription, Attagene multiplex; actives raise or lower the signal
Summary of the method: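 Step one: transfect HepG2 with cis-regulated reporter units. Step two: dose 24 h. Step three: isolate RNA, RT-PCR, 6-FAM label, HpaI digest, capillary electrophoresis. Fit bidirectionally to DMSO.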

[18] = ATG_PBREM_CIS: Attagene CIS-FACTORIAL HepG2 Assay for human Phenobarbital-responsive Enhancer Module (PBREM) (AID 2282955); conditions: HepG2 PBREM cis-reporter, Attagene multiplexed transcription; actives raise or lower the signal
Summary of the method: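 Readout: reporter mRNA, fluorescent RT-PCR fragments separated by capillary electrophoresis. System: HepG2 transiently transfected with cis-regulated reporter units. Exposure: 24 h. Analysis: bidirectional, DMSO baseline.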

[19] = ATG_ISRE_CIS: Attagene CIS-FACTORIAL HepG2 Assay for human Interferon Regulatory Factor 1 (IRF1) binding to an Interferon-Stimulated Response Element (ISRE) (AID 2282948); conditions: HepG2 ISRE cis-reporter (Attagene), mRNA transcription readout; actives raise or lower the signal
Summary of the method: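 Cell-based cis-reporter assay; HepG2; 24 h exposure; reporter mRNA by RT-PCR plus capillary electrophoresis fluorescence; activity in either direction scored relative to DMSO.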

Measured: AC50

Bile acid receptor (Homo sapiens), sequence (Q96RI1 whole entry, looked up): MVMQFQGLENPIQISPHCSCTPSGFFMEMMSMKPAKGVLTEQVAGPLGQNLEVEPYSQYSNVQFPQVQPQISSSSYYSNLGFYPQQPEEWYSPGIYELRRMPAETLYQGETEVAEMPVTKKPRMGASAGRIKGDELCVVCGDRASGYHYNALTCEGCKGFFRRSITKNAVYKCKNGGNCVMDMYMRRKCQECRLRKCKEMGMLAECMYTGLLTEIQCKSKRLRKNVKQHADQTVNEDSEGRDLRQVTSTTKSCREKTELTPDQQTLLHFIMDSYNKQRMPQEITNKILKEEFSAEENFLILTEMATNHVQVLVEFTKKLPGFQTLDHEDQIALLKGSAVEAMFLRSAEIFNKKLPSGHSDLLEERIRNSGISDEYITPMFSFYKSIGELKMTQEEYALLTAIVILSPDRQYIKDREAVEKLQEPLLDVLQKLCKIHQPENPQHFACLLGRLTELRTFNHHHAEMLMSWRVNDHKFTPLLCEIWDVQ
Hepatocyte nuclear factor 3-beta (Homo sapiens), sequence (Q9Y261 whole entry, looked up, the tested form may be a part): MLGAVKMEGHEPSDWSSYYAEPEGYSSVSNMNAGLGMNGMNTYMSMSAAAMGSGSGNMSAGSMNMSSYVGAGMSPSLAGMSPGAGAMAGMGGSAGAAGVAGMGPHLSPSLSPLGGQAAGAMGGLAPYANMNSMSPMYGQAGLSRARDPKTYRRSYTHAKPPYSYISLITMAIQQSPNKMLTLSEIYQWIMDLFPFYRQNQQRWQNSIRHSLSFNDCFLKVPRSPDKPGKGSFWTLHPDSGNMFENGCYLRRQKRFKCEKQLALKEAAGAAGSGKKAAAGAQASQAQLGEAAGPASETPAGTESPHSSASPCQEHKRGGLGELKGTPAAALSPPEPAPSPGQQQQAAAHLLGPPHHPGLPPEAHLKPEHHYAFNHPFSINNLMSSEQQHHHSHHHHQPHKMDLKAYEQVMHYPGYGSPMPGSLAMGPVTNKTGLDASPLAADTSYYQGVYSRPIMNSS
Heat shock factor protein 1 (Homo sapiens), sequence (Q00613 whole entry, looked up): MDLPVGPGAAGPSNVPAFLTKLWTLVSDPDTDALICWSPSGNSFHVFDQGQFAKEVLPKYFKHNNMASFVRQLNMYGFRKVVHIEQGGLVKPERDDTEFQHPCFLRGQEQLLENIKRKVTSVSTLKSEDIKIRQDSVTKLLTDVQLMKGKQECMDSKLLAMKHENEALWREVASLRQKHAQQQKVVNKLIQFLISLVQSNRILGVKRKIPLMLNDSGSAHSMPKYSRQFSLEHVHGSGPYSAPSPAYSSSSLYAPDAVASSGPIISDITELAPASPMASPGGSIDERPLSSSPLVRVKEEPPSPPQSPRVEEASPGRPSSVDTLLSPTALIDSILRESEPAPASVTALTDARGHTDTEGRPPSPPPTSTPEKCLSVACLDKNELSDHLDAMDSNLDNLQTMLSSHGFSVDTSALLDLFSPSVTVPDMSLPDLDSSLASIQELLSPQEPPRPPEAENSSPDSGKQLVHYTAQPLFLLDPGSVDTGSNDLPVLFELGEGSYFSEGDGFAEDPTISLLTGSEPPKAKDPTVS
Hepatocyte nuclear factor 6 (Homo sapiens), sequence (Q9UBC0 whole entry, looked up): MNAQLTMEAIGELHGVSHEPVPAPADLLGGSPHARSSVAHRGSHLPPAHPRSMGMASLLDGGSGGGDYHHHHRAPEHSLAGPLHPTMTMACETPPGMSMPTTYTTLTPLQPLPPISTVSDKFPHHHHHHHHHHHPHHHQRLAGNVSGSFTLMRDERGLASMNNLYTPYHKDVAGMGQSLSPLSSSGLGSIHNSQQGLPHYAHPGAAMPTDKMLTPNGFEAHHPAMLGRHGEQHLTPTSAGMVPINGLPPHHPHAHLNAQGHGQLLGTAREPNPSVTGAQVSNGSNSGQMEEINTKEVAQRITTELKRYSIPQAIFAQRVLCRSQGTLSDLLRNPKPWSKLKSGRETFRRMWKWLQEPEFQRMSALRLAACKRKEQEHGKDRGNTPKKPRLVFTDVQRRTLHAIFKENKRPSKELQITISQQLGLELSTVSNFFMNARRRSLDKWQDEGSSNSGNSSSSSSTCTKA
Hypoxia-inducible factor 1-alpha (Homo sapiens), sequence (Q16665 whole entry, looked up): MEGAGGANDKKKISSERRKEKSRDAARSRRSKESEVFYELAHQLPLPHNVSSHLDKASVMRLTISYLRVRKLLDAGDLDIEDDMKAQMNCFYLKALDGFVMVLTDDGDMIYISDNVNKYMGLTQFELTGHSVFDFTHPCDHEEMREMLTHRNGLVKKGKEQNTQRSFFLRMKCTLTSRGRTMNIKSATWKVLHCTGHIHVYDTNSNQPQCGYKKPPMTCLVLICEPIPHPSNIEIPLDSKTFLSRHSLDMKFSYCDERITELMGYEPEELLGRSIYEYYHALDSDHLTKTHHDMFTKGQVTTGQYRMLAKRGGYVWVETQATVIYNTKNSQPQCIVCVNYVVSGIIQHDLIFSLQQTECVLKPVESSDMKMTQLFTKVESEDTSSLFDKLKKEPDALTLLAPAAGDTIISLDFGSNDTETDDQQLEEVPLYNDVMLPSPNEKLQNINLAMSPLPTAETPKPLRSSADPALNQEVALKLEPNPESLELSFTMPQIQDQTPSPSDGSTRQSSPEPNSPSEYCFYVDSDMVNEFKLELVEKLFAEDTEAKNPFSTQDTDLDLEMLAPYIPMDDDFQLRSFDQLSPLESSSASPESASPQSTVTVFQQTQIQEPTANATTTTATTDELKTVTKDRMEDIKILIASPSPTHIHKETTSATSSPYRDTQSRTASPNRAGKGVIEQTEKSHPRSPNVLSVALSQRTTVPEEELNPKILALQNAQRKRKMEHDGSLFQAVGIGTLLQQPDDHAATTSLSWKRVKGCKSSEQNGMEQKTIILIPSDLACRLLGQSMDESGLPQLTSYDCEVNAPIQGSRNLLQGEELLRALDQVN

CCC(C)c1cc([N+](=O)[O-])cc([N+](=O)[O-])c1O (stereo unspecified)
active: [17] 13.5 µM
not listed: [19]
inactive: all other assays above

C=CC(N)=O
not listed: [10] | [14] | [18]
inactive: all other assays above

C[C@]12CCC(=O)C=C1CC[C@@H]1[C@@H]2CC[C@@]2(C)[C@H]1CC[C@]2(C)O
inactive: [1] | [2] | [3] | [4] | [5] | [6] | [7] | [8] | [9] | [10] | [11] | [12] | [13] | [14] | [15] | [16] | [17] | [18]
active: [17] 132 µM and 129 µM and 79.4 µM

ClC1=C(Cl)[C@]2(Cl)[C@@H]3[C@@H]4C[C@@H]([C@H]5O[C@@H]45)[C@@H]3[C@@]1(Cl)C2(Cl)Cl
active: [19] 80.5 µM | [17] 46.5 µM
not listed: [10] | [14] | [18]
inactive: all other assays above

C1CC2OC2CC1C1CO1 (stereo unspecified)
not listed: [11] | [19]
inactive: all other assays above

CC#Cc1cc(C)nc(Nc2ccccc2)n1
active: [1] 140 µM | [3] 67.5 µM | [17] 68.2 µM
not listed: [10] | [14]
inactive: all other assays above

Clc1ccc(Cl)cc1
active: [16] 179 µM
inactive: [1] | [2] | [3] | [4] | [5] | [6] | [7] | [8] | [9] | [11] | [19] | [12] | [13] | [15] | [16] | [17] | [18]
